Measurements: ChEMBL document CHEMBL1201862, “PubChem BioAssay data set” (2004)
Screen size: about 310,000 compounds; about 11,000 (3.5%) were called active. Roughly 8% stayed inconclusive and do not appear here. The calls are words filed in the database; no cut-off is given here. Shown is part of a subset that was picked to be rich in actives.

Each compound was assayed against Nuclear receptor ROR-gamma (Mus musculus) (UniProt P51450) (assay: VP16 counterscreen qHTS for inhibitors of ROR gamma transcriptional activity.).
Nuclear receptor ROR-gamma (Mus musculus), sequence (P51450 whole entry): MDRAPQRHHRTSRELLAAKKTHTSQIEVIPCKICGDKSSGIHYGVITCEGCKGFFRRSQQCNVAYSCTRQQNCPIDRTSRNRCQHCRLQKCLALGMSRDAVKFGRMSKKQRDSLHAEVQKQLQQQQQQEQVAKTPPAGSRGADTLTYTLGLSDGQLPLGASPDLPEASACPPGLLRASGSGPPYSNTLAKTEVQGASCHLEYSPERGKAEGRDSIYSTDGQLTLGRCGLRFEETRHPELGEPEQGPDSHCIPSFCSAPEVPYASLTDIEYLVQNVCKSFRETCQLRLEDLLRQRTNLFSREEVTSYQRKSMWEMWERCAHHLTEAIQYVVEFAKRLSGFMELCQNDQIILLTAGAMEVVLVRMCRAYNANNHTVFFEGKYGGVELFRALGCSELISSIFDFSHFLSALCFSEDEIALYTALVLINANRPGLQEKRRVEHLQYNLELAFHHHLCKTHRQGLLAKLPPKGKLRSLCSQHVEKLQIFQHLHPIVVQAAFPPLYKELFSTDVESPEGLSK
Assay type: functional

Potency, active:
O=C(NC1CCCCCCC1)C1CCN(c2nc3ccccc3o2)CC1 631 µM
O=C(N/N=C(\c1ccccc1)c1cccnc1)c1cccc(F)c1 891 µM
Cc1ccc(-n2c(C)cc(C(=O)COC(=O)c3cccnc3O)c2C)cc1 224 µM
O=C(Oc1c(Cl)cc(Cl)c2cccnc12)c1cccc([N+](=O)[O-])c1 200 µM
COc1cccc2sc(Nc3nc(-c4ccccn4)cs3)nc12 355 µM
